PubChem BioAssay
Records with an inconclusive call do not appear. The source made the active and inactive calls.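 Rule for the calls, unless noted: active = viability increase at or above a cutoff of the median across tested compounds plus 3 SD (cut at about 8.5% in these data, passing the limit was not always enough); inconclusive = some gains above the cutoff, reason not given; inactive = the rest.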

Legend:
[1] = reducers of endogenous Her2 protein level, primary screen, SKBR3 breast tumor cells, AlphaScreen, ATP viability (AID 461;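 active = Her2 level under about 52% in both replicate screens, with viability over 70% of control, limit read from the data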;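 for Her2 level: lower value means less Her2 protein in the cells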;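 for viability: percent of carrier control wells set as 100% viability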); details: 18-24 h, measured here: SKBR3 viability, ATP luminescence, at 10 µM
[2] = target: Receptor tyrosine-protein kinase erbB-2 (Homo sapiens) (UniProt P04626); experiment: as above; details: 18-24 h, at 10 µM, stronger effect = lower value
Chain of Receptor tyrosine-protein kinase erbB-2 (Homo sapiens) (P04626 whole entry, looked up): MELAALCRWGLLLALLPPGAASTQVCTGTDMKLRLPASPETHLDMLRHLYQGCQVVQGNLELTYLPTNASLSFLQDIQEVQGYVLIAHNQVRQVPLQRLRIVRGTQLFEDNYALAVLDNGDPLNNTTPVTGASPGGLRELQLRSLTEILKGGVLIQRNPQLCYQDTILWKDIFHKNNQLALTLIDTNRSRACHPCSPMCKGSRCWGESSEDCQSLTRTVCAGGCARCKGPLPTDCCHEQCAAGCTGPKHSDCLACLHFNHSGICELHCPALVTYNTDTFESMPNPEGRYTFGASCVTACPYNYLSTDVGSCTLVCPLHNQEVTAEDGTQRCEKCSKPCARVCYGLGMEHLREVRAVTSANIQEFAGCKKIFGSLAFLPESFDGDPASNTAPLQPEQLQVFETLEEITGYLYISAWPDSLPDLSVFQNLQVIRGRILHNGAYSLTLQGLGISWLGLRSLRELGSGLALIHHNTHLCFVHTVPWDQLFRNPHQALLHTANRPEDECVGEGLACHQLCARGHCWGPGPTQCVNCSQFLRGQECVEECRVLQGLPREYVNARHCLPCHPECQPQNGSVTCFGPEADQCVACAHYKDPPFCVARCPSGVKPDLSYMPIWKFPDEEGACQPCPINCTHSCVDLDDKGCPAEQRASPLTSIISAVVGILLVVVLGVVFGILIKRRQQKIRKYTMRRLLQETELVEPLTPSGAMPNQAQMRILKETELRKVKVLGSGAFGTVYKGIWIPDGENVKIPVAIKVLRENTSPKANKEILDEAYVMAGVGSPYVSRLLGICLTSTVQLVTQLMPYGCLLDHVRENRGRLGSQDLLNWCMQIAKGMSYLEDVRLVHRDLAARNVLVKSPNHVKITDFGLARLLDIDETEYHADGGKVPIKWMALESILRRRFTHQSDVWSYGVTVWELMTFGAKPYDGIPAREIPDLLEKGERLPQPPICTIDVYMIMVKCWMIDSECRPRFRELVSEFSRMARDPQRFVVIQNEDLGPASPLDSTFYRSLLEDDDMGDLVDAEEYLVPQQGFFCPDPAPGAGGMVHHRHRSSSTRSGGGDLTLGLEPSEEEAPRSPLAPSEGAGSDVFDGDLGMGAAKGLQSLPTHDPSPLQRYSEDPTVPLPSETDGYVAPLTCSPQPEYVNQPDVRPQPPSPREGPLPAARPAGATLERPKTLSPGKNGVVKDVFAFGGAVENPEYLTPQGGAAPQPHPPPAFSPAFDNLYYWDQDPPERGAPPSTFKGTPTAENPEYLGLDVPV

[3] = SK-BR-3 cell growth inhibitors, pilot screen, 24 h, human (AID 572;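 active = viability at or below 10% of carrier control in both of two separate runs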;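 note: compound exposure lasted between 18 and 24 h rather than exactly 24 h; 100% = carrier-treated control wells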); details: SK-BR-3 viability, CellTiter-Glo luminescence, at 10 µM, stronger effect = lower value
[4] = HUVEC growth inhibition – cell-based, human, primary screen (AID 575;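 active = viability at or below 30% in both replicate assays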;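 note: 100% = median of untreated cell wells with 0.1% DMSO on each plate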); details: HUVEC proliferation, CellTiter-Glo luminescence, 72 h; at 10 µM; stronger effect = lower value
[5] = growth inhibitors of H69AR lung tumor, primary screen, human, duplicate replicates (AID 580;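 active = viability at or under a set limit in both replicates, limit being median viability minus 3 SD, cut at about 48% in these data, passing the limit was not always enough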;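 note: 100% = mean luminescence of untreated wells and 0% = no signal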); details: H69AR lung tumor cells viability, ATP luminescence, 72 h; at 10 µM; stronger effect = lower value
[6] = reversal of MRP1-mediated doxorubicin resistance, pilot screen, H69AR cells, doxorubicin co-treatment (AID 601;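 active = viability loss from added drug above about 55%, and viability with drug at most 40%, in both replicates, limit read from the data, passing the limit was not always enough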); details: CellTiter-Glo, 72 h, at 10 µM; for differential viability (reversal): stronger effect = higher value
[7] = 384-well plate pilot, post-Golgi transport modulator project, inhibition of yeast transport mutant growth (AID 636; in the data active = inhibition above about 31%); details: absorbance 615 nm, about 18 h, stronger effect = higher value
[8] = growth suppression of yeast trafficking mutant, preliminary HTS, modulators of trafficking downstream of Golgi apparatus project, 1536-format plate, OD 615 nm (AID 637; in the data active = inhibition above about 30%); details: yeast transport mutant growth, absorbance 615 nm, 18 h; stronger effect = higher value
[9] = OD615 S. cerevisiae growth inhibition, permissive medium, pilot counter-assay, permissive growth control for S. cerevisiae lifespan shortening project (AID 705;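 active = growth inhibition above 25% in both replicates, a cutoff set 3 SD above the mean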); details: OD615, 24 h, at 10 µM, stronger effect = higher value
[10] = Restrictive medium S. cerevisiae growth inhibition, OD615, pilot screen of yeast lifespan reduction project, restrictive growth control (AID 706;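 active = growth inhibition above a set limit, 3 SD over mean compound inhibition, in both replicates, cut at about 43% in these data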;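 note: modified DeaD lifespan yeast strain shifted to restrictive glucose medium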); details: OD615, 48 h, at 10 µM, stronger effect = higher value
[11] = viability gain of MRP-1-high H69AR cells under doxorubicin, pilot screen, MRP-1 activator project, CellTiter-Glo, duplicate (AID 807); details: H69AR viability with doxorubicin, CellTiter-Glo luminescence; at 10 µM; stronger effect = higher value;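 note: compound pretreatment 18-22 h then 72 h combined with doxorubicin; 0% = doxorubicin alone and 100% = vehicle without doxorubicin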
[12] = growth suppression of beta-catenin knockout HCT116, pilot screen, human colon tumor cells (AID 823;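 active = cell viability at or below a set limit in both duplicate runs, the limit being the all-compound median minus 4 SD, cut at about 23% in these data, passing the limit was not always enough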;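 note: 0% = wells killed by 20 µM Hyamine and 100% = untreated DMSO cell wells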); details: CellTiter-Glo, 60 h, at 10 µM, stronger effect = lower value
[13] = growth suppression of PTEN-deleted HCT116, pilot screen, cell-based, HCT116 clonal line, CellTiter-Glo (AID 824;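 active = viability at or below 27.92% in each of two runs, the all-compound median minus 4 SD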;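 note: 0% = 20 µM Hyamine control and 100% = vehicle cell control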); details: 60 h, at 10 µM, stronger effect = lower value
[14] = RAM signaling pathway blockade in yeast – S. cerevisiae, Pdr1DBD-CYC8 efflux-inhibited sensitized strain, primary screen (AID 1298;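 active = RAM network inhibition above 8.4% in each of two replicates, 3 SD over the compound average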;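 note: 0% = DMSO untreated cells without growth and 100% = 10 µM 1-NA-PP1 full growth; higher means more yeast growth rescued from 5-FOA killing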); details: S. cerevisiae cbk1-as DSE1-URA3 strain, 5-FOA growth OD615, 2 d; at 50 µM; stronger effect = higher value
[15] = inhibitors of the yeast RAM network, pilot screen, dse1pr::URA3 reporter, 5-FOA selection (AID 869;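 active = inhibition over a set limit, the all-compound mean plus 3 SD, in both replicate runs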;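 note: 0% = DMSO wells with no growth and 100% = 10 µM 1-NA-PP1 with full growth; RAM network block rescues cells from 5-FOA so hits raise OD615 growth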); details: S. cerevisiae dse1pr::URA3 5-FOA growth, OD615, 2 d; at 10 µM; stronger effect = higher value; strain carries analog-sensitive mutant Cbk1 kinase
[16] = H69AR cells + 2 uM doxorubicin, measured here: viability with 2 uM doxorubicin, stronger effect = lower value
[17] = H69AR cells, compound alone cytotoxicity

COc1ccc(N2Cc3ccccc3C2)cc1Cl
inactive: Her2 level [2] 114% | viability [3] 118% | viability [4] 81.9% | viability [5] 89.9% | differential viability (reversal) ([6]; H69AR cells + 2 uM doxorubicin) -4.19% | inhibition [7] -4.27% | inhibition [8] -9.17% | growth inhibition [9] -2.97% | growth inhibition [10] -10.6% | viability increase [11] 0.04% | viability [12] 94% | viability [13] 87.7% | RAM network inhibition [14] 7.11%
94%: viability [6, 16]
89.9%: viability [6, 17]
118%: viability [1]

O=C(NC1CCCc2ccccc21)c1ccc(CNc2c(N3CCOCC3)c(=O)c2=O)cc1 (stereo unspecified)
86.5%: viability [1]
inactive: Her2 level [2] 100% | viability [3] 86.5% | viability [4] 95.5% | viability [5] 91.7% | differential viability (reversal) ([6]; H69AR cells + 2 uM doxorubicin) 14.2% | inhibition [7] 1.79% | inhibition [8] 2.67% | growth inhibition [9] -3.71% | growth inhibition [10] -2.73% | viability increase [11] -3.89% | viability [12] 89.1% | viability [13] 59.3% | RAM network inhibition [14] 6.53%
77.5%: viability [6, 16]
91.7%: viability [6, 17]

COc1ccc(Cl)cc1S(=O)(=O)N1CCN(c2ccc(F)cc2)CC1
inactive: Her2 level [2] 82% | viability [3] 80% | viability [4] 90.1% | viability [5] 75.8% | differential viability (reversal) ([6]; H69AR cells + 2 uM doxorubicin) -11.6% | inhibition [7] 4.23% | inhibition [8] 12.7% | growth inhibition [9] -13% | growth inhibition [10] -15.5% | viability increase [11] -2.08% | viability [12] 82.4% | viability [13] 89.7% | inhibition [15] -0.355% | RAM network inhibition [14] 1.85%
87.4%: viability [6, 16]
75.8%: viability [6, 17]
80%: viability [1]

CCOC(=O)C1CCN(c2c(NC3CCCc4ccccc43)c(=O)c2=O)CC1 (stereo unspecified)
inactive: Her2 level [2] 106% | viability [3] 82% | viability [4] 106% | viability [5] 87.7% | differential viability (reversal) ([6]; H69AR cells + 2 uM doxorubicin) 0.54% | inhibition [7] 1.41% | inhibition [8] 0.67% | growth inhibition [9] 6.77% | growth inhibition [10] -3.4% | viability increase [11] -1.77% | viability [12] 102% | viability [13] 96.8% | inhibition [15] -0.155% | RAM network inhibition [14] 0%
87.2%: viability [6, 16]
82%: viability [1]
87.7%: viability [6, 17]

COc1cc(C2N3CC4(C)CN2CC(C)(C3)C4)ccc1O (stereo unspecified)
inactive: Her2 level [2] 123% | viability [3] 94% | viability [4] 105% | viability [5] 104% | differential viability (reversal) ([6]; H69AR cells + 2 uM doxorubicin) 11.5% | inhibition [7] -0.51% | inhibition [8] -2% | growth inhibition [9] -5.33% | growth inhibition [10] 1.65% | viability increase [11] 0.39% | viability [12] 104% | viability [13] 98% | inhibition [15] 1.72% | RAM network inhibition [14] 0.39%
104%: viability [6, 17]
94%: viability [1]
92.3%: viability [6, 16]

COC(=O)CSC1=C(C#N)C(c2ccc(F)cc2)CC(=O)N1 (stereo unspecified)
80.6%: viability [6, 16]
inactive: Her2 level [2] 105% | viability [3] 109% | viability [4] 101% | viability [5] 80.8% | differential viability (reversal) ([6]; H69AR cells + 2 uM doxorubicin) 0.195% | inhibition [7] -4.93% | inhibition [8] -4.75% | growth inhibition [9] 9% | growth inhibition [10] -15.4% | viability increase [11] -0.35% | viability [12] 100% | viability [13] 95.9% | inhibition [15] 0.905% | RAM network inhibition [14] -1.71%
109%: viability [1]
80.8%: viability [6, 17]

COc1ccc(C(=O)Nc2nncs2)c(OC)c1
96.9%: viability [6, 17]
inactive: Her2 level [2] 112% | viability [3] 95.5% | viability [4] 93.1% | viability [5] 96.9% | differential viability (reversal) ([6]; H69AR cells + 2 uM doxorubicin) 6.36% | inhibition [7] -3.46% | inhibition [8] 3.33% | growth inhibition [9] -4.15% | growth inhibition [10] -11.7% | viability increase [11] -0.64% | viability [12] 102% | viability [13] 93.9% | RAM network inhibition [14] 5.61%
95.5%: viability [1]
90.5%: viability [6, 16]

Cc1ccc(N(C(=O)c2ccncc2)C2C=CS(=O)(=O)C2)cc1 (stereo unspecified)
103%: viability [6, 17]
inactive: Her2 level [2] 110% | viability [3] 108% | viability [4] 101% | viability [5] 103% | differential viability (reversal) ([6]; H69AR cells + 2 uM doxorubicin) 5.2% | inhibition [7] 0.51% | inhibition [8] 7.33% | growth inhibition [9] -8.7% | growth inhibition [10] -14% | viability increase [11] 0.88% | viability [12] 93.8% | viability [13] 98.4% | RAM network inhibition [14] 5.22%
97.5%: viability [6, 16]
108%: viability [1]

CCOc1ccc(N(CC(=O)Nc2ccc(F)c(F)c2)S(=O)(=O)c2c(C)noc2C)cc1
64.3%: viability [6, 16]
inactive: Her2 level [2] 80% | viability [3] 83.5% | viability [4] 54% | viability [5] 65.8% | differential viability (reversal) ([6]; H69AR cells + 2 uM doxorubicin) 1.49% | inhibition [7] -4.4% | inhibition [8] -1.31% | growth inhibition [9] -11.3% | growth inhibition [10] -9.45% | viability increase [11] -3.6% | viability [12] 93% | viability [13] 88.7% | inhibition [15] 2.33% | RAM network inhibition [14] 4.77%
83.5%: viability [1]
65.8%: viability [6, 17]

CCN1CCN(Cc2ccc(NC(=O)Nc3ccccc3)cc2)CC1
82%: viability [1]
inactive: Her2 level [2] 106% | viability [3] 82% | viability [4] 82.5% | viability [5] 88.7% | differential viability (reversal) ([6]; H69AR cells + 2 uM doxorubicin) -0.57% | inhibition [7] 2.82% | inhibition [8] 0.33% | growth inhibition [9] -11.3% | growth inhibition [10] -11.3% | viability increase [11] 0.37% | viability [12] 103% | viability [13] 98.7% | inhibition [15] 1.09% | RAM network inhibition [14] 1.93%
88.7%: viability [6, 17]
89.3%: viability [6, 16]
